HT1080 IDH1KD tx: HT-1080 IDH1 knockdown cell toxicity (counter line). hit rate 2% among 360,000. AID 686971. Potency, µM (series often up to 46.1 µM), for inactives: at the highest dose activity, negative = toxicity, hits mostly cytotoxic. HT-1080 IDH1 knockdown viability, ATP luminescence, 48 h;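 further: potency means the concentration at half of the fitted maximal effect; 0% = DMSO wells and -100% = cell-free medium wells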
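After a 2 h attachment period, IDH1KD HT-1080 cells took pin-transferred compound for 48 h at 37 °C; ATP-based luminescence after 10 min room-temperature reagent incubation reported viability.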
DT40 TDP1 no CPT: qHTS for Inhibitors of human tyrosyl-DNA phosphodiesterase 1 (TDP1): qHTS in cells in absence of CPT | DT40 Tdp1-/- hTDP1 cells, no CPT, ATP luminescence, 48 h | Potency, µM (titrated, usually from 46.2 µM), inactives show at the top dose activity change, negative = growth inhibition, usual class: inhibitors | hit rate 15% among 420,000 | AID 686978, 2013; further: potency means the concentration at half of the fitted maximal effect; nearly all actives have a fitted effect of over 55% in size
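Cells were dispensed at 400 per well, compounds added by pin tool, plates incubated ≥48 hr at 37 °C, then CellTiter-Glo added for 30 min at room temperature before luminescence reading. Line: DT40 Tdp1-/- complemented with hTDP1; camptothecin omitted.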
TDP1 cell CPT: growth inhibition of DT40 Tdp1-/-;hTDP1 cells with camptothecin (screen for TDP1 inhibitors). chicken DT40 Tdp1-/-;hTDP1 cells + 20 nM CPT, ATP luminescence, 48 h. Potency, µM (series often up to 46.2 µM), for inactives: at the top dose activity change, negative = growth inhibition, usual class: inhibitors. hit rate 12% among 420,000. AID 686979; further: potency means the concentration at half of the fitted maximal effect; nearly all actives have a fitted effect of over 55% in size
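Cell growth measured by CellTiter-Glo luminescence after a minimum 48 h, 37 C compound exposure with 20 nM CPT in Tdp1-knockout DT40 cells stably expressing hTDP1, seeded 400/well; qHTS titration format.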
HT1080-NT tox: kills 2HG-producing HT-1080-NT fibrosarcoma cells | HT-1080-NT fibrosarcoma viability, CellTiter-Glo ATP luminescence, 48 h | Potency, µM (highest dose often 46.1 µM), for inactives: at the top dose activity, negative = less viability, actives largely listed as cytotoxic | hit rate 1.6% among 360,000;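 further: NT is the 2HG producing partner of a matched IDH1 knockdown line; potency means the concentration at half of the fitted maximal effect; 0% = DMSO-treated cells and -100% = media-only wells without cells; nearly all actives have a fitted effect of over 55% in size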
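750 cells/well, RPMI + 5% FBS; 2 h settle, compound pin-transfer, 48 h at 37 degrees C. CellTiter-Glo 10 min RT, luminescence. Normalized to DMSO and media-only wells.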
IL-1B inflam inh: inflammasome signaling inhibition, IL-1 beta readout; THP-1 LPS/ATP IL-1B secretion, AlphaLISA, 16 h; active compounds read low; hit rate 4.7% among 360,000; activity change, % at 57.5 µM; in the data active means activity change below about -50%; inconclusive means mostly about -30% to -49%
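THP-1 cells pretreated 1 hr with compounds (up to 57.5 uM final), then stimulated with LPS (250 ng/mL final) plus ATP (1.25 mM final); secreted IL-1B measured by AlphaLISA after 16 hr, decreased signal indicating inhibition.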
12-LOX inh: ALOX12 (human) lipoxygenase inhibition | Potency, µM (titrated, usually from 108 µM), for inactives: at the highest dose activity change, negative = inhibition, actives largely listed as inhibitors | hit rate 1.1% among 580,000 | P18054 | AID 1671190 | purified 12hLO, xylenol orange hydroperoxide absorbance; further: potency means the concentration at half of the fitted maximal effect
Target sequence (P18054 whole entry, looked up): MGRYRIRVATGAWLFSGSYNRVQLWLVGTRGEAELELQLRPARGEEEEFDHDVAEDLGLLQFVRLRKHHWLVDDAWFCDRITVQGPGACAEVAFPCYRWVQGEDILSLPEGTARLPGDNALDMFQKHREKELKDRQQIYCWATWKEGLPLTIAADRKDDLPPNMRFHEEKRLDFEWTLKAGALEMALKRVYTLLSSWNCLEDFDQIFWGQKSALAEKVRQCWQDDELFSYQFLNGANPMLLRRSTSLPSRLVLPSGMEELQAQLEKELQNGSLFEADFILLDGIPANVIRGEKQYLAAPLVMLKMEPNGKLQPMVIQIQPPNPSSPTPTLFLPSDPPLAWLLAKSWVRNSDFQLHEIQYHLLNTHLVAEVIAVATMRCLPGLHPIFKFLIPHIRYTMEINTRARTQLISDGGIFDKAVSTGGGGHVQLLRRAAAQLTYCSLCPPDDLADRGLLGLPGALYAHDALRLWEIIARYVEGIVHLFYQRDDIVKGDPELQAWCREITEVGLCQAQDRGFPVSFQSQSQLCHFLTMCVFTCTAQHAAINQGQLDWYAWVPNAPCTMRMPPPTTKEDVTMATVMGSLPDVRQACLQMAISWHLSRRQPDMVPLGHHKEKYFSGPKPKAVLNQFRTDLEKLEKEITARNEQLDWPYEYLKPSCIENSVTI
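Hydroperoxide product was detected by ferrous iron/xylenol orange as the 573 to 405 nm absorbance ratio. Arachidonic acid at 40 uM (final) was turned over for 30 min at room temperature by 150 nM human 12hLO, pH 7.0 Hepes buffer, after 15 min compound preincubation.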
Numbers without * were called inactive; ? = inconclusive; . = not tested or not shown; [ ] = remark or other dose. The sample as a whole holds a higher share of hits than the screen did. Unless noted, the call rests on the fitted dose curve; in most records, active means well fitted curve in the direction sought with a large enough effect; inconclusive means small, poorly fitted or top-dose-only effect, or another doubt; inactive means no such curve, though single readings can be large; an effect the other way counts as inactive or inconclusive. Unless noted, on the % scale 0 is the no-effect control and ±100 the full control effect.

SMILES	HT1080 IDH1KD tx	DT40 TDP1 no CPT	TDP1 cell CPT	HT1080-NT tox	IL-1B inflam inh	12-LOX inh
CC(NC(=O)c1cccc(S(=O)(=O)N2CCc3ccccc32)c1)c1ccco1 (stereo not drawn)	-6.0%	18.4µM*	?	-12.6%	-5.8	-17.4%
CC(NC(=O)c1cc2c(=O)n(C)c3ccccc3c2n1C)c1ccc2c(c1)OCCO2 (stereo not drawn)	7.5%	13µM*	29.1µM*	14.5%	13.0	0.9%[57.4 µM]
COc1ccccc1NC(=O)CC(c1ccc(OC(C)C)cc1)c1ccccc1OC (stereo not drawn)	6.7%	20.6µM*	16.4µM*	10.0%	10.4	1.3%
COc1ccc(NC(=O)CSc2nc3ccc(Nc4nc(N5CCOCC5)nc(N5CCOCC5)n4)cc3s2)cc1	2.4%	6.51µM*	11.6µM*	1.9%	-9.6	-6.2%
O=C(Oc1ccc(Nc2ncnc3ccccc23)cc1)c1cccnc1	5.0%	?	-13.8%	-6.3%	18.7	-6.2%
CCN(C(=O)CSc1nnc(-c2cccs2)n1N)C1CCCCC1	.	.	.	.	.	-19.9%
CC1=NN(C(=O)c2csc(C(C)C)c2)C(O)(C(F)(F)F)C1 (stereo not drawn)	3.5%	1.03µM*	0.731µM*	0.5%	11.6	6.6%
COc1ccc(NC(=O)C2CN(S(=O)(=O)C3CC3)CC23CCCCC3)cc1F (stereo not drawn)	.	.	.	.	.	17.9%
O=C(O)Cc1sc(-c2ccccc2Cl)nc1-c1ccccc1	6.0%	-11.5%	-5.7%	-0.1%	7.3	0.4%
Cc1c(NS(=O)(=O)c2cccc(C(=O)Nc3cccc(F)c3)c2)c(=O)n(-c2ccccc2)n1C	-7.6%	?	?	-3.6%	-22.1	-25.0%
Nc1ncc(S(=O)(=O)NCc2ccccc2)cn1	.	-2.6%	-6.2%	.	.	-12.0%
CCOC(=O)C(=CNNc1ccccc1)C(=O)OCC	-28.3%	16.4µM*	4.61µM*	-4.9%	-15.0	?
COC(=O)c1c(NC(=O)CCCC(=O)O)sc2c1CCC2	-9.5%	-3.5%	-5.7%	-4.3%	44.1	-10.6%
COc1ccc(C(=O)Oc2cccc(/C=N/NC(N)=S)c2)cc1	-12.5%	?	?	-12.3%	0.0	39.8µM*
COCc1nc(CCNC(=O)c2c3c(nc4ccccc24)CCCC3)no1	.	.	.	.	.	50.7%
CCOc1ccc(CCNC(=O)CS(=O)(=O)Cc2nc(-c3ccccc3C)oc2C)cc1	.	.	.	.	.	-4.3%
COc1ccc(CNC(=O)c2noc(-c3ccc4c(c3)OCO4)n2)cc1	.	.	.	.	.	2.3%
COc1ccccc1C(=O)Nc1c(C(=O)N2CCN(c3ccc(F)cc3)CC2)oc2ccccc12	.	-10.3%	-17.3%	.	.	-17.6%
COc1ccccc1C(CC(=O)Nc1ccc(C)c(C)c1)c1ccc(OC(C)C)cc1 (stereo not drawn)	?	20.6µM*	?	?	5.7	-7.6%
COCCCNC(=O)c1c(NC(=O)c2cccs2)sc2c1CCCC2	2.4%	?	-22.2%	6.7%	-9.8	-13.9%
CC(=O)Nc1cccc(-c2nnc(SCC(=O)c3cc([N+](=O)[O-])ccc3Br)o2)c1	.	5.17µM*	5.17µM*	.	.	-4.3%
COc1ccc(CC(=O)N2c3ccccc3CC2c2nc(C(C)C)no2)cc1OC (stereo not drawn)	.	.	.	.	.	41.4%
COc1ccc2c(c1)[C@@]1(OCCC=C[C@H]1C)C(=O)N2Cc1ccc(Br)cc1	.	.	.	.	.	-11.0%
CCOC(=O)c1sc(CC(=O)Nc2ccccc2C)nc1C	.	.	.	.	.	8.91µM*
COC(=O)c1ccc([C@H]2Nc3ccc(S(=O)(=O)Nc4ccc(C)cc4)cc3[C@H]3C=CC[C@H]32)cc1	.	14.6µM*	13µM*	.	.	?
COc1ccc2cc(C(C)C(=O)N3CCC(C)CC3)ccc2c1 (stereo not drawn)	?	?	16.4µM*	14.6µM*	?	-8.6%
Cc1ccc(-c2[nH]c3ccccc3c2SCCNC(=O)c2cc3ccccc3oc2=O)cc1	?	?	?	?	0.0	-15.3%
CCOc1ccccc1NC(=O)COC(=O)c1cn(CC)c2nc(C)ccc2c1=O	.	?	18.4µM*	.	.	0.0%
COc1ccc2c(c1)OC[C@H]1[C@H]2N2C(=O)c3cc(Br)ccc3NC(=O)[C@@]2(C)[C@H]1c1ccccc1	-2.3%	?	-5.7%	5.1%	-12.8	.
